BAZ2B inh: BAZ2B (human) inhibition. 4.4% of 360,000 active. Potency, µM (top dose mostly 114 µM), usual class: inhibitors. AID 504333. AlphaScreen BAZ2B-H3K14Ac peptide displacement. Q9UIF8; also: nearly all actives have a fitted effect of over 60% in size
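BAZ2B (50 nM) with biotin-H3(5-23)K14Ac peptide (50 nM) in PBS pH 7.4, 0.01% Tween-20, preformed 30 min, then compound 30 min at room temperature; top concentration 110uM. AlphaScreen streptavidin donor/nickel chelate acceptor beads (10 ug/mL final), 20 min dark, signal read.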
L3MBTL1 inh-1: blocks human L3MBTL1; Q9Y468; AlphaScreen L3MBTL1–H3K9me1 peptide binding; Potency, µM (titrated, usually from 57.1 µM), actives largely listed as inhibitors; 0.66% of 230,000 active; also: nearly all actives have a fitted effect of over 60% in size
Target sequence (Q9Y468 whole entry, looked up): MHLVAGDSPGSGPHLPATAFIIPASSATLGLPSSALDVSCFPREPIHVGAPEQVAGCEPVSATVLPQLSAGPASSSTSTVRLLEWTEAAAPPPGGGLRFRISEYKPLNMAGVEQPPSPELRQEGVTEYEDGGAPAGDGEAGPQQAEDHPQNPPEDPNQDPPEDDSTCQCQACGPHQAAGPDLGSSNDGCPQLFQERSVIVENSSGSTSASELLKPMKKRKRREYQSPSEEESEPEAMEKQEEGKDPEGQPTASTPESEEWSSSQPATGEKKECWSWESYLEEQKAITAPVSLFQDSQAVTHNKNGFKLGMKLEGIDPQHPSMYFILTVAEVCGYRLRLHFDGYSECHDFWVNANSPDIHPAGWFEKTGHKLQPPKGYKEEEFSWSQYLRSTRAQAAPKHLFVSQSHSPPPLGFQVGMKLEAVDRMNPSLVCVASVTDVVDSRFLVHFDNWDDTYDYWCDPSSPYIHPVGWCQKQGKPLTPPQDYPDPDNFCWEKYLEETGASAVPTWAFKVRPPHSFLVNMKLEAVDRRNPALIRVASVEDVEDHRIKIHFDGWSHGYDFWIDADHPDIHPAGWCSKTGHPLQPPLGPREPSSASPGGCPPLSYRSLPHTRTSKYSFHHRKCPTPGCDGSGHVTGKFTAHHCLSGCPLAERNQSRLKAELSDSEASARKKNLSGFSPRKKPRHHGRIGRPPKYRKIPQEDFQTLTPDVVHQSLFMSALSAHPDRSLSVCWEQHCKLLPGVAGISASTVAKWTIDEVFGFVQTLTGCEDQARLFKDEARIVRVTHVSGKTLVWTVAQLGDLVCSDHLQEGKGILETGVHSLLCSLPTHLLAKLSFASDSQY
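L3MBTL1 50 nM + b-AHA-H3(1-15)K9me1 75 nM, 30 min RT; compound added, 30 min RT; streptavidin donor/Ni-chelate acceptor beads 10 ug/mL each final, 30 min RT dark; AlphaScreen read.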
Sfp PPTase inh: Sfp phosphopantetheinyl transferase inhibition. Q9F4F7. Biochemical Sfp PPTase activity, qHTS. Potency, µM, most hits filed as inhibitors. 3.5% of 310,000 active;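 also: the enzyme is Sfp with the accession as filed and its product quenches rhodamine fluorescence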
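With Hepes-Na pH 7.6 buffer containing 10 mM MgCl2, Sfp (15 nM) modified BHQ-2-YbbR (12.5 uM) using rhodamine-CoA (5 uM). Two reads 30 minutes apart at 525/598 nm yielded each well's rate.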
JMJD2A Tudor: blocks the human JMJD2A Tudor domain | Potency, µM (series often up to 114 µM), actives largely listed as inhibitors | 4.4% of 390,000 active | O75164 | AlphaScreen JMJD2A-Tudor / H3K4me3 peptide binding; also: nearly all actives have a fitted effect of over 50% in size
HP1b binding inh: HP1-beta chromodomain-methylated histone interaction inhibition | AID 540317 | AlphaScreen HP1-beta / biotin-H3K9me3 peptide binding | Potency, µM (highest dose often 114 µM), usual class: inhibitors | 0.56% of 390,000 active; also: nearly all actives have a fitted effect of over 70% in size
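Compound inhibition of the preformed complex between 50 nM HP1-beta and 50 nM biotinylated H3K9me3 peptide was read by AlphaScreen. Buffer was PBS pH 7.4 with 0.01% Tween-20. Incubations ran 30 min at room temperature, with 10 ug/mL donor/acceptor beads.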
G9a inh: G9a (human) methyltransferase inhibition; Q96KQ7; G9a H3K9 monomethylation, AlphaScreen, 2 h; Potency, µM (series often up to 102 µM), hits mostly inhibitors; 8.8% of 350,000 active; also: nearly all actives have a fitted effect of over 75% in size
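Using a bead-based AlphaScreen, monomethylated H3K9 product from 2 h room-temperature reactions (G9a 20 nM, peptide 500 nM, SAM 20 uM) was detected with 0.5 ug/mL rabbit anti-H3K9me1 antibody.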
L3MBTL1 inh-2: validation of human L3MBTL1 methyl-lysine binding inhibitors; shares compounds with L3MBTL1 inh-1; L3MBTL1 methyl-lysine binding inhibition, biochemical qHTS; AID 540279; Potency, µM, usual class: inhibitors; 91% of 500 active; also: nearly all actives have a fitted effect of over 70% in size
AlphaScreen ctr2: counter-screen for L3MBTL1 inhibitors: AlphaScreen signal interference. 500 tested, under 10 active. AlphaScreen counterscreen, signal inhibition. shares compounds with L3MBTL1 inh-1. Potency, µM (top dose mostly 57.1 µM), usual class: inhibitors. AID 602224
Numbers stand for hits; n = inactive; u = inconclusive; x = no result shown; [ ] = remark or other dose. Only some compounds are listed: those with a hit (about 12% of all), similar ones and a draw of the others. Calls follow the shape of the dose curve; as a rule, active = well fitted curve in the direction sought with a large enough effect; inconclusive = small, poorly fitted or top-dose-only effect, or another doubt; inactive = no such curve, though single readings can be large; an effect the other way counts as inactive or inconclusive.

SMILES | BAZ2B inh | L3MBTL1 inh-1 | Sfp PPTase inh | JMJD2A Tudor | HP1b binding inh | G9a inh | L3MBTL1 inh-2 | AlphaScreen ctr2
Cc1ccc(-c2cc(-c3ccco3)c(C#N)c(=O)[nH]2)cc1 | 50.1µM | 28.2µM | u | 79.4µM | n | n | 21.2 | n
Cc1nc2ccccc2n1Cc1n[nH]c(=S)n1-c1ccc(Cl)cc1 | n | n | n | n | n | u | x | x
Cc1ccc(/C=N/NC(=O)c2cccnc2)o1 | n | x | n | n | n | n | x | x
CC1(C)S[C@H]2[C@@H](NC(=O)C(N)c3ccccc3)C(=O)N2[C@H]1C(=O)O (stereo not given in full) | x | x | n | x | x | x | x | x
O=C(O)c1cc(Cl)c2c(c1)[C@@H]1C=CC[C@@H]1[C@H](c1ccc(S(=O)(=O)N3CCOCC3)cc1)N2 | 50µM | 22µM | u | 79µM | n | 22µM | 27 | u
COc1cc(/C=N/Nc2nc(C)cc(C)n2)ccc1OC(=O)c1ccco1 | n | n | n | n | n | n | x | x
Cc1ccc(C)c(S(=O)(=O)N2CCN(C(=O)Cc3ccc(S(=O)(=O)N4CCOCC4)s3)CC2)c1 | n | n | x | n | n | n[2.33 µM] | x | x
CN(C)CCCN(C(=O)c1ccco1)c1nc2c(F)cc(F)cc2s1 | n | x | n | n | n | n | x | x
O=C(Nc1cccc(C(F)(F)F)c1)c1cncs1 | n | x | n | n | n | n | x | x
CCCC1Nc2ccc(C(=O)O)cc2C2C=CCC12 (stereo not given) | 44.7µM | 10µM | u | 56.2µM | n | u | 3.77 | n
COC(=O)/C(C#N)=C/c1ccc(OC(=O)c2ccccn2)cc1 | 7.1µM | 16µM | 14µM | 8.9µM | n | 7.9µM | u | n
CC1=CN2C(=N)/C(=C/c3ccc([N+](=O)[O-])o3)C(=O)N=C2S1 | 44.7µM | 35.5µM | 35.5µM | 79.4µM | u | u | 13.4 | n
CCC(=O)Nc1ccc(OCc2cc(C3Nc4ccccc4C(=O)N3Cc3ccccc3)ccc2OC)cc1 (stereo not given) | x | x | x | n | x | x | x | x
O=C(NCCOc1ccc(Cl)cc1)c1ccco1 | n | x | n | n | n | n | x | x
O=C(Oc1c(CN2CCOCC2)cc(Cl)c2cccnc12)c1ccccc1Cl | 11µM | 14µM | n | 50µM | n | n | 27 | n
Cc1cc(F)ccc1NC(=O)C1CSC2(C)CCC(=O)N12 (stereo not given) | n | n | x | n | n | n | x | x
Cc1ccc(/C=C/C(=O)NCc2ccccn2)o1 | 45µM | 32µM | n | 50µM | u | u | 7.5 | n
S=c1[nH]nc(-c2ccc3ccccc3n2)n1Cc1ccccc1 | n | n | n | n | n | u | x | x
CCCc1nc2sc3c(SCC(=O)NCc4ccco4)ncnc3c2c2c1CCC2 | 28.2µM | 14.1µM | 50.1µM | 22.4µM | u | 39.8µM | 18.9 | n
Oc1ccc(C2=Nn3c(nnc3-c3ccco3)SC2)cc1O | u | 25µM | u | 45µM | u | 13µM | 9.5 | n
COc1cccc(-c2cc(C(=O)NC3CCCCC3)no2)c1 | n | x | n | n | n | n | x | x
COc1cccc(NC(=O)CN(C)C(=O)c2ccc3c(c2)S(=O)(=O)N=C2CCCCCN23)c1 | n | n | x | n | n | n | x | x
N#CCc1ccc(NC(=O)/C=C/c2ccc([N+](=O)[O-])o2)cc1 | u | 4µM | u | u | n | 71µM | 27 | n
Cc1sc2nc(CN3CCCC3)nc(N3CCN(S(=O)(=O)c4cccc(F)c4)CC3)c2c1C | n | n | x | n | n | u | x | x
COCCN(C(=O)COC(=O)Cc1coc2cc(C)ccc12)c1c(N)n(Cc2ccccc2)c(=O)[nH]c1=O | u | 25µM | x | n | n | u | 27 | n
SMILES | BAZ2B inh | L3MBTL1 inh-1 | Sfp PPTase inh | JMJD2A Tudor | HP1b binding inh | G9a inh | L3MBTL1 inh-2 | AlphaScreen ctr2
O=C(Nc1ccc(S(=O)(=O)Nc2ncccn2)cc1)c1ccc2ncsc2c1 | 40µM | 20µM | u | 35µM | n | 45µM | u | n
Cc1cc(C(=O)COC(=O)c2cc(Cl)c(O)c(Cl)c2)c(C)n1C | 50µM | 28µM | x | 50µM | u | n[12.7 µM] | 4.7 | u
COCCN(C(=O)COC(=O)c1cc2c(s1)CCC2)c1c(N)n(Cc2ccccc2)c(=O)[nH]c1=O | 8.9µM | 2.5µM | x | 8.9µM | n | 10µM | 0.84 | n
Oc1c(CN2CCN(c3ccccn3)CC2)cc(Cl)c2cccnc12 | 14µM | 4.5µM | n | 32µM | n | u | 21 | n
Cc1c(O)cc2c(c1O)C(=O)CC(c1ccc(O)cc1)O2 (stereo not given) | 56µM | 4µM | n | u | n | u | 6.7 | n
O=C(O)c1cc(-c2ccco2)nc2ccccc12 | u | 22µM | 35µM | 25µM | 45µM | 28µM | 3 | n
Cc1ccccc1N=C1NC(=O)/C(=C/c2cccn2-c2cccc(C(=O)O)c2)S1 | 40µM | 40µM | n | 50µM | u | 28µM | 4.2 | n
O=S(=O)(N1CCN(c2nc(-c3cccs3)nc3ccccc23)CC1)C(F)(F)F | x | x | x | n | n | x | x | x
Oc1c(N=Nc2ccc(F)cc2)ccc2ccccc12 | 1.4µM | 7.9µM | n | 2.5µM | 3.2µM | 2.5µM | 1.1 | 0.75µM
Oc1c(C(Nc2cccc(C(F)(F)F)c2)c2ccncc2)ccc2cccnc12 (stereo not given) | 20µM | 22µM | n | 32µM | n | 28µM | 21 | n
CCN(CC)C(=O)c1ccccc1NC(=O)c1ccccc1 | n | x | n | n | n | n | x | x
COCCNC(=S)Nc1ccc2nc(N3CCN(C)CC3)cc(C)c2c1 | n | x | n | n | n | u | x | x
O=C(CSc1ncccc1-c1nc2ccccc2[nH]1)NCc1ccco1 | 56µM | 35µM | 40µM | 35µM | u | 10µM | 21 | u
COc1ccc(Cl)cc1NC(=O)c1c(NCc2cccs2)sc2c1CCC(C)C2 (stereo not given) | n | x | x | n | n | n | x | x
COC(=O)c1c(C)[nH]c(C(=O)C(C)OC(=O)C2CC(=O)N(CCc3ccccc3)C2)c1C (stereo not given) | 56µM | 28µM | x | n | n | n[2.33 µM] | 27 | n
O=S(=O)(c1ccc(S(=O)(=O)N2CCCC2)cc1)N1CCCCC1 | n | x | n | n | n | n | x | x
Cc1ccc(NC(=O)CN2C(=O)S/C(=C/c3ccc(-c4cccc(C(=O)O)c4)o3)C2=O)cc1 | 16µM | 35µM | n | 45µM | u | x | 27 | n
CCCCn1c(NS(=O)(=O)c2ccc(C)cc2)c(S(=O)(=O)c2ccccc2)c2nc3ccccc3nc21 | n | 5.01µM | n | n | n | u | 21.2 | n
CSc1nc(NCCOCCO)c2sc3nc(-c4ccco4)c4c(c3c2n1)CCC4 | 44.7µM | 5.62µM | 35.5µM | n | n | 15.8µM | 2.67 | n
